This note sets out measurements from PubChem BioAssay AID1259240 (Keith Lab, Institute of Cancer Science, University of …, 2017).

Calls of active or inactive are those of the source. No stated cut-off is given here; in the data, active means fold change mostly below about -2 (no sharp cut-off); inactive means mostly above about -1.8.

The assay can be described thus: TERT promoter activity modulators, primary screen, cell-based, luciferase reporter, human (AID 1259240). The note with it: A2780 TERT promoter luciferase reporter, 16 h; at 20 µM, fold versus average of vehicle-only wells. A general note: In a reporter assay the amount or activity of a reporter protein is the signal.
Consider `Cn1c(=O)oc2cc(S(=O)(=O)N3CCCC(C(=O)NCCN4CCCC4)C3)ccc21` (stereo not given), for which the fold change was 1.73 (inactive).

Regarding `CCOC(=O)N1CCN(c2c(NCCCOC)c(=O)c2=O)CC1`, the fold change is 1.11 (inactive).

Consider `CCOC(=O)c1c(C=O)c2ccccc2n1C`, for which the fold change was 1.15 (inactive).

Consider `Cn1c(=O)c2c(SCC(=O)Nc3ccccc3F)nc(-c3cccs3)nc2n(C)c1=O`, for which the fold change was 1.46 (inactive).

Regarding `COc1cc(OC)cc(-c2cc(N)n(S(=O)(=O)Cc3ccccc3)n2)c1`, the fold change was 1.16 (inactive).

Consider `CCN1C(=O)C(O)(CC(=O)c2ccc3c(c2)OCCO3)c2ccccc21` (stereo not given), for which the fold change was -1.17 (inactive).

Regarding `COC(CNS(=O)(=O)c1cccc2cccnc12)OC`, the fold change is -1.06 (inactive).

Turning to `Cc1cc(C(=O)N2CCN(Cc3ccc4c(c3)OCO4)CC2)on1`, the fold change was 1.36 (inactive).

With `Cc1nc2cc(-c3ccc(Cl)cc3)nn2c(C)c1CCC(=O)O`, the fold change was -16.5 (active).

In the case of `CC(C)OCCCNC(=O)Cc1ccc(NC2=NC3CS(=O)(=O)CC3S2)cc1` (stereo not given), the fold change is -1.17 (inactive).

In the case of `O=C(CSc1nnc2ccc3ccccc3n12)Nc1ccc2c(c1)OCCO2`, the fold change is 1.3 (inactive).

For the molecule `Cc1nc2cc(-c3ccccc3)nn2c(C)c1CCC(=O)O`, the fold change is -6.77 (active).

As to `CC(=O)NCCNC(=O)c1cccn2c(=O)c3c4c(sc3nc12)CCCC4`, the fold change is -1.41 (inactive).

As to `CC(C)C(NS(=O)(=O)c1ccc2c(c1)oc(=O)n2C)C(=O)NCc1cccs1` (stereo not given), the fold change was -1.35 (inactive).

On to `CC(C)Cc1nnc(NC(=O)CSc2ncn[nH]2)s1`, for which the fold change is -1.25 (inactive).

Take `CC(=O)N1CSCC1C(=O)N1CCN(c2ccc(N3CCOCC3)nn2)CC1` (stereo not given): the fold change was -1.03 (inactive).

Consider `CCOC(=O)c1c(NC(=O)CSc2ncccn2)sc(C(C)=O)c1C`, for which the fold change is -1.02 (inactive).

Take `COc1ccc(-c2nc(CSc3nc4c(c(=O)[nH]3)CCC4)c(C)o2)cc1`: the result was inactive.

With `COC(=O)c1ccc(-c2ccc(/C=C3/NC(=O)N(c4ccccc4)C3=O)o2)cc1`, the fold change is -2.59 (active).

Take `CCNc1nc(NCC)nc(C(=O)OCCO)n1`: the fold change is 1.24 (inactive).

As for `CC(C)C(NC(=O)CN1C(=O)c2ccccc2S1(=O)=O)C(C)C`, the fold change was -2.34 (active).

For `CC1CCCC(NC(=O)CN(C)S(=O)(=O)c2ccc3c(c2)CCC(=O)N3)C1C` (stereo not given), the fold change is -1.68 (inactive).

On to `COc1ccc(-c2cc3ccccc3n2CC(O)CN2CCN(CCO)CC2)cc1` (stereo not given), for which the fold change is -1.49 (inactive).

For the molecule `COC(=O)CSc1nnc2c3c4c(sc3nc(C)n12)CCCC4`, the fold change is -1.45 (inactive).

Turning to `O=C(O)CSc1ncn(-c2ccccc2)n1`, the fold change was -4.67 (active).

Consider `O=C(O)CN1C(=O)/C(=C/c2ccc(SCc3ccco3)o2)SC1=S`, for which the fold change was -1.49 (inactive).

Regarding `O=C(NCCc1c[nH]c2ccccc12)C1CCN(c2ccc(N3CCOCC3)nn2)CC1`, the fold change was -1.29 (inactive).

Regarding `CCOC(=O)c1nn(-c2ccc(C)cc2)c(=O)c2c(NC(=O)c3ccc(C)c([N+](=O)[O-])c3)scc12`, the fold change was 1.24 (inactive).

For `Fc1ccccc1Nc1nc2ccccc2n2nnnc12`, the fold change was 1.5 (inactive).

On to `O=C(CSc1nc2[nH]ncc2c(=O)n1-c1ccccc1)Nc1nsc(-c2ccc(Cl)cc2)n1`, for which the fold change was 1.26 (inactive).

Turning to `O=S(=O)(NCc1ccccn1)c1cccc2cccnc12`, the fold change is -1.29 (inactive).

Consider `Cc1nc2c(-c3ccc(F)cc3)c(C)nn2c(C)c1CCC(=O)NC(C)C`, for which the fold change was -1.28 (inactive).

Take `CC1(C)CC2CC(C)(CN2C(=O)CSc2nc(-c3ccco3)cc(C(F)(F)F)n2)C1` (stereo not given): the fold change is -1.47 (inactive).

With `O=C(Cn1c(=O)n(Cc2ccco2)c(=O)c2ccccc21)Nc1ccc(Cl)cc1Cl`, the fold change was -1.13 (inactive).

`CCOC(=O)N1CCC(Nc2c(N3CCN(c4ccccc4)CC3)c(=O)c2=O)CC1`: the fold change was -1.05 (inactive).

`O=C(CCSc1nc(-c2ccc3c(c2)OCO3)cc(C(F)(F)F)n1)N1CCCCC1`: the fold change was -1.15 (inactive).

On to `CCCN1C(=O)C2(/C(=C(/O)c3ccc(C)cc3)C(=O)C(=O)N2CCOC)c2ccccc21` (stereo not given), for which the fold change was 1.26 (inactive).

As to `COc1ccc(C2C=C(c3cccnc3)Nc3nc4ccccc4n32)cc1` (stereo not given), the outcome was inactive.

On to `Cc1ccc(-c2n[nH]c3c2C(c2ccccn2)N(c2ccc(C(=O)O)cc2)C3=O)cc1` (stereo not given), for which the fold change was -1.91 (inactive).

On to `COc1cc(/C=C2\SC(N3CCN(C)CC3)=NC2=O)cc(OC)c1OC`, for which the fold change was -1.05 (inactive).
